# From PubChem BioAssay
# MITF primary = blocks human microphthalmia-associated transcription factor | O75030 | AlphaScreen MITF homodimerization, bead proximity signal | inhibition, % at 2.6 µM | hit rate 0.91% among 650,000; in the data active = inhibition above about 50%;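 note: 0% = vehicle wells with protein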
# Target sequence (O75030 whole entry, looked up): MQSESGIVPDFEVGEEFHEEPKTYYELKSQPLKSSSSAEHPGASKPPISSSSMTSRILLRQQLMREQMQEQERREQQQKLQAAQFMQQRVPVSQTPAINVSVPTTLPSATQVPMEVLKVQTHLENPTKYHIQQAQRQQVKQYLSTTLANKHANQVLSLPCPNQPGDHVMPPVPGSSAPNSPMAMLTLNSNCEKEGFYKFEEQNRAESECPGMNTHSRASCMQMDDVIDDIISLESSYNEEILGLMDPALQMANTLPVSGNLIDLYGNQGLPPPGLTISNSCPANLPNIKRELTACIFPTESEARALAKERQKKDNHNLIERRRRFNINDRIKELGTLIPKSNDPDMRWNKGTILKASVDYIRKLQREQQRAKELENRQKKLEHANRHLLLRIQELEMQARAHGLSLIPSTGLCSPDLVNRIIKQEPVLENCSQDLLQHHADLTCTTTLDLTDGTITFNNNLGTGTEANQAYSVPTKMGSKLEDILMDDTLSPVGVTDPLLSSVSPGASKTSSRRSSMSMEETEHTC
# TEAD-YAP inh = TEAD-YAP interaction inhibition; HEK-TIYL cells, TEAD-Gal4/YAP UAS-luciferase luminescence; inhibition, % at 9.12 µM; hit rate 1.4% among 640,000; AID 1259422; in the data active = inhibition above about 32%;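 note: 0% = median of test compound wells and 100% = reference inhibitor wells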
# FBW7 act = activators of human E3 ligase FBW7 | AlphaScreen FBW7–phospho-cyclin E peptide binding, activator screen | normalized activity (activation), % at 26.1 µM | AID 1259310 | hit rate 0.13% among 650,000; in the data active = normalized activity above about 1.9%;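 note: purified mutant Fbw7 with reduced substrate affinity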
# GPR151 ag = activates the human receptor GPR151; Q8TDV0; PathHunter beta-arrestin GPR151 cells, luminescence; activation, % at 11.2 µM; hit rate 1% among 650,000; in the data active = activation above about 4.9%;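 note: 0% = median of compound wells and 100% = cells with positive control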
# MITF inh conf = confirmation of human MITF inhibitors; AID 1259372; hit rate 16% among 4,700; shares compounds with MITF primary; inhibition, % at 2.6 µM; AlphaScreen MITF homodimerization, biotin/His-MITF beads;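 active = inhibition above a cutoff derived from the DMSO control wells, cut at about 28% in these data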;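 note: 0% = MITF dimer wells with DMSO only; inhibitors lower the bead chemiluminescence by keeping MITF from dimerizing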
# AlphaScreen DR = optically interferes with AlphaScreen signal in dose response | AlphaScreen optical interference counterscreen, cell-free | IC50, µM | hit rate 6% among 480 | shares compounds with MITF primary; call rule not given here
# AS interf ctr = counter-screen: compounds optically interfering with AlphaScreen | inhibition, % at 2.6 µM | shares compounds with MITF primary | hit rate 7.6% among 4,700 | LysRS AlphaScreen counterscreen, signal interference, triplicate | AID 1259376;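 active = inhibition above a cutoff derived from the DMSO control wells, cut at about 30% in these data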
# * hit, by the source's call; . = no result given; ! = not confirmed by another sample. The list is not random: actives were taken first. Their share in the collection is about 3.4%.
SMILES,MITF primary,TEAD-YAP inh,FBW7 act,GPR151 ag,MITF inh conf,AS interf ctr,others
O=C(O)c1cc(C(=O)O)cc(-c2ccc(/C=N\n3cnnc3)o2)c1,63*,9,0,-1,38*,6,AlphaScreen DR=>6.5
CC(=O)CCc1ccc(OCCCN2CCN(Cc3ccccc3)CC2)cc1,59*,1,0,0,9,6,
CN1CCC(=NNc2nc3ccccc3[nH]2)CC1,53*,-26,0,-1,8,2,
O=[N+]([O-])c1ccc(-c2nsc3c(N4CCN(Cc5cccnc5)CC4)ncnc23)cc1,13,-14,0,0,.,.,
Fc1ccc(N2CCN(Cc3ccc(Br)o3)CC2)cc1,51*,0,0,2,3,6,
CCOC(=O)C1CCN(C/C=C/c2ccccc2[N+](=O)[O-])CC1,54*,5,1,-1,-13,-7,
O=C(c1ccco1)N1CCN(C2CCN(Cc3ccccc3)CC2)CC1,60*,-5,0,1,-9,4,
COc1ccc(COCC(O)CN2CCN(CCc3ccccn3)CC2)cc1 (stereo not drawn),78*,-13,0,-1,-10,-6,
O=C1N[C@@H](Cc2ccc(Cl)cc2)C(=O)N2CCN(C(=O)OCc3ccccc3)C[C@H]12,14,1,0,0,.,.,
CCOC(=O)c1c(NC(=O)CN(C)Cc2ccccc2)sc2c1CC(C)(C)NC2(C)C,65*,8,-1,1,0,7,
Cc1ccc(NC2OC(C(O)CO)C(O)C2O)cc1C (stereo not drawn),11,-3,0,-1,.,.,
COCCNC(=O)N1CCN(Cc2nc3ccccc3n2C)CC1,78*,5,0,0,8,20,
Cc1ccccc1CNC(=O)CN(c1cc(C(F)(F)F)ccc1Cl)S(C)(=O)=O,3,-17,0,0,.,.,
Cc1ccc(-c2csc(N(C)C(=O)c3ccco3)n2)cc1,-3,-74,0,-1,.,.,
Cc1ccc(C(=O)OCc2cn3ccccc3n2)cc1,51*,-4,0,-1,11,12,
CCCCCC1CCC(c2ccc(OC(=O)c3cccc(C(=O)Oc4ccc(C5CCC(CCCCC)CC5)cc4)n3)cc2)CC1 (stereo not drawn),19,1,0,1,.,.,
C/C(N)=C(/C#N)C(=O)CSc1cc(C)ccc1C,3,2,0,0,.,.,
COc1ccc(CC2(CO)CCN(Cc3cnc(C)s3)CC2)cc1,1,13,0,-2,.,.,
Cc1cccc(NC(=O)CSc2nnc3c(n2)[nH]c2ccccc23)c1C,-2,16,0,-1,.,.,
CCCCOc1ccc(C(=O)N/C(=C/c2ccco2)C(=O)O)cc1,51*,5,0,-1,64*,2,AlphaScreen DR=>6.5
CC(C)CCNC(=O)c1c(O)c2cccc3c2n(c1=O)CCC3,1,-10,0,0,.,.,
O=C(/C=C/c1ccco1)NC(=S)Nc1ccc(Cl)c(C(=O)O)c1,76*,-2,0,0,64*,10,AlphaScreen DR=>6.5
Cn1nnc(-c2ccc(Nc3nccc(-c4ccc5nc(C6CC6)[nH]c(=O)c5c4)n3)cc2)n1,63*,4,1,2,39*,-22,AlphaScreen DR=>6.5
CCCS(=O)c1ccc2nc(NC(=O)OC)[nH]c2c1 (stereo not drawn),-2,2,0,-5,.,.,
COc1ccc(NC(=O)/C(C#N)=C/c2ccc(Br)o2)cc1,9,-14,0,0,.,.,
SMILES,MITF primary,TEAD-YAP inh,FBW7 act,GPR151 ag,MITF inh conf,AS interf ctr,others
C/C=C/c1ccc(OCC(O)CN2CCN(Cc3ccc4c(c3)OCO4)CC2)c(OC)c1 (stereo not drawn),64*,6,0,2,15,14,
Cc1ccc(S(=O)(=O)/N=C2\SCCN2S(=O)(=O)c2ccc(C)cc2)cc1,1,-5,0,1,.,.,
CC1(C)CC(=O)C2=C(C1)Nc1ccccc1NC2c1ccc(-c2ccccc2)cc1 (stereo not drawn),-1,21,0,2,.,.,
Cc1ccccc1CN1CCN(CC2CC=CCC2)CC1 (stereo not drawn),68*,-9,0,-2,-3,17,
O=C(COC(=O)c1ccc([N+](=O)[O-])o1)Nc1cccc(C(F)(F)F)c1,-1,4,0,0,.,.,
FC(F)(F)c1ccc(Cn2cnc3c(NCc4ccccc4)nc(-c4ccc(N5CCOCC5)nc4)nc32)cc1,7,11,0,1,.,.,
O=C(NNC(=S)Nc1ccc(Cl)c(Cl)c1)c1ccccn1,114*,39*,-1,0,110*,100*,
O=C(NC1CCN(Cc2ccccc2)CC1)c1cnc(NC2CCN(Cc3ccccc3)CC2)s1,14,1,0,-2,.,.,
COc1ccc(CN2CCN(Cc3ccc(OC)cc3OC)CC2)c(OC)c1,72*,-2,0,-1,0,15,
Cc1cccc(NC2=C(C(=O)c3ccc(Cl)cc3)C(c3ccc(F)cc3)N(CCCCCC(=O)O)C2=O)c1 (stereo not drawn),79*,-17,0,1,-3,-1,
O=C(c1ccc([N+](=O)[O-])cc1)N1CCN(Cc2cccnc2)CC1,74*,6,1,1,6,18,
O=C(CC1CCCC1)N1CCN(c2ccc(-c3ccccn3)nn2)CC1,111*,-15,-1,-1,111*,101*,
COc1ccc(CN2CCN(C(=O)c3cccc(F)c3)CC2)cc1OC,31,-1,0,0,.,.,
Cc1ccc(N=c2c([N+](=O)[O-])nn(-c3cccc(Cl)c3)n2O)cc1,12,21,-1,0,.,.,
O=[N+]([O-])c1cc2c(cc1CNCCCN1CCOCC1)OCO2,59*,2,0,1,-5,-5,
Nc1ccc(C(=O)Nc2ccc(N)cc2N)cc1,4,9,0,4,.,.,
C=C(C)CNC(=S)Nc1ccccc1,77*!,-11,0,4,-8,-8,
S=c1nc2ccccc2c2[nH]c3ccccc3n12,56*,-8,0,-1,-7,2,
NC(=O)CSc1oc(-c2cccs2)nc1S(=O)(=O)c1ccc(Cl)cc1,8,9,0,0,.,.,
CC(C)(C)OCC(O)CN1CCN(C(=O)c2ccccc2)CC1 (stereo not drawn),43,-12,0,-2,.,.,
COc1cc(-c2nc(Nc3cc(Sc4ccc(F)cc4)cc([N+](=O)[O-])c3)c3ccccc3n2)cc(OC)c1OC,5,-3,0,0,.,.,
O=C(O)C1CCN(C2CCN(Cc3ccccc3)CC2)CC1,75*,1,0,0,12,7,
O=C(CSC1=Nc2cccnc2Nc2ccccc21)Nc1ccc(F)cc1F,19,-25,0,-2,.,.,
Cc1ccc(S(=O)(=O)Nc2ccc(S(=O)(=O)N3CCCC3)cc2)cc1[N+](=O)[O-],12,2,1,0,.,.,
O=C(c1ccc(F)cc1)N1CCN(C2CCN(Cc3ccccc3)CC2)CC1,57*,13,1,-2,9,18,
CCOC(=O)C1=C(C)N=c2s/c(=C\c3c(C)[nH]c4ccccc34)c(=O)n2C1c1ccccc1 (stereo not drawn),66*,3,0,3,-7,-8,
Cc1cccc(Nc2cc(N3CCOCC3)c3noc4c3c2C(=O)c2ccccc2-4)c1,15,-1,0,0,.,.,
NCC(=O)N1CC(C(=O)Nc2nc3ccc(-c4cn[nH]c4)cc3s2)C(c2ccccc2)C1 (stereo not drawn),-11,9,0,-2,.,.,
